Assay results taken from the supplement of paper PMC7595190.
Values without a mark were called inactive.

Assays:
Test in all cases: CellTox Green cytotoxicity fluorescence relative to DMSO vehicle (fold of vehicle RFU); higher = more cell death (loss of membrane integrity), active = 2 or more
[1] = system: CMK
Outline: (§1)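 CellTox Green reagent was added when MV4-11, CMK and Kasumi-1 cells were seeded at 4.0 × 10^4 cells per well, and single compounds from the Selleckchem apoptosis library were added at final 0.01, 0.1 and 1 µM in DMSO (vehicle 0.1% DMSO). Fluorescence at Ex 485 nm and Em 520 nm was read after 24, 48 and 72 h at 37 °C, 5% CO2. The reported cytotoxicity corresponds to loss of membrane integrity, given as fold of the DMSO vehicle.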

[2] = system: Kasumi-1
Outline: as §1

[3] = system: MV4-11
Outline: as §1

Row | SMILES | CellTox Green cytotoxicity fluorescence ([1]; 0.01 µM, 24 h) | CellTox Green cytotoxicity fluorescence ([1]; 0.01 µM, 48 h) | CellTox Green cytotoxicity fluorescence ([1]; 0.01 µM, 72 h) | CellTox Green cytotoxicity fluorescence ([1]; 0.1 µM, 24 h) | CellTox Green cytotoxicity fluorescence ([1]; 0.1 µM, 48 h) | CellTox Green cytotoxicity fluorescence ([1]; 0.1 µM, 72 h) | CellTox Green cytotoxicity fluorescence ([1]; 1 µM, 24 h) | CellTox Green cytotoxicity fluorescence ([1]; 1 µM, 48 h) | CellTox Green cytotoxicity fluorescence ([1]; 1 µM, 72 h) | CellTox Green cytotoxicity fluorescence ([2]; 0.01 µM, 24 h) | CellTox Green cytotoxicity fluorescence ([2]; 0.01 µM, 48 h) | CellTox Green cytotoxicity fluorescence ([2]; 0.01 µM, 72 h) | CellTox Green cytotoxicity fluorescence ([2]; 0.1 µM, 24 h) | CellTox Green cytotoxicity fluorescence ([2]; 0.1 µM, 48 h) | CellTox Green cytotoxicity fluorescence ([2]; 0.1 µM, 72 h) | CellTox Green cytotoxicity fluorescence ([2]; 1 µM, 24 h) | CellTox Green cytotoxicity fluorescence ([2]; 1 µM, 48 h) | CellTox Green cytotoxicity fluorescence ([2]; 1 µM, 72 h) | CellTox Green cytotoxicity fluorescence ([3]; 0.01 µM, 24 h) | CellTox Green cytotoxicity fluorescence ([3]; 0.01 µM, 48 h) | CellTox Green cytotoxicity fluorescence ([3]; 0.01 µM, 72 h) | CellTox Green cytotoxicity fluorescence ([3]; 0.1 µM, 24 h) | CellTox Green cytotoxicity fluorescence ([3]; 0.1 µM, 48 h) | CellTox Green cytotoxicity fluorescence ([3]; 0.1 µM, 72 h) | CellTox Green cytotoxicity fluorescence ([3]; 1 µM, 24 h) | CellTox Green cytotoxicity fluorescence ([3]; 1 µM, 48 h) | CellTox Green cytotoxicity fluorescence ([3]; 1 µM, 72 h)
1 | C[C@H]1Oc2cc(cnc2N)-c2c(nn(C)c2C#N)CN(C)C(=O)c2ccc(F)cc21 | 0.989 | 0.966 | 0.982 | 0.951 | 0.957 | 0.948 | 1 | 1.05 | 1.07 | 1.05 | 1.01 | 1.01 | 1.01 | 0.988 | 0.997 | 0.922 | 0.929 | 0.914 | 0.984 | 0.959 | 0.958 | 0.992 | 0.992 | 0.992 | 0.964 | 0.976 | 0.975
2 | CC[C@H](NC(=O)[C@H](C)NC)C(=O)N1C[C@@H](O)C[C@H]1Cc1c(-c2[nH]c3cc(F)ccc3c2C[C@@H]2C[C@H](O)CN2C(=O)[C@H](CC)NC(=O)[C@H](C)NC)[nH]c2cc(F)ccc12 [Birinapant] | 0.985 | 0.974 | 0.988 | 0.998 | 0.996 | 1 | 0.983 | 1.03 | 0.952 | 0.993 | 1.03 | 1.05 | 1.02 | 1.1 | 1.2 | 1.04 | 1.26 | 1.5 | – | – | – | – | – | – | – | – | –
3 | Cc1nc(Nc2ncc(C(=O)Nc3c(C)cccc3Cl)s2)cc(N2CCN(CCO)CC2)n1 [Dasatinib Monohydrate] | 1.01 | 1.02 | 1.07 | 1.02 | 1.04 | 0.987 | 1 | 1.05 | 1.09 | 1.03 | 1.09 | 1.13 | 1.02 | 1.15 | 1.23 | 0.928 | 1.13 | 1.24 | – | – | – | – | – | – | – | – | –
4 | COC(=O)[C@H](CCSC)NC(=O)c1ccc(NC[C@@H](N)CS)cc1-c1ccccc1 | 0.934 | 0.924 | 0.941 | 0.896 | 0.897 | 0.941 | 0.938 | 0.978 | 1.04 | 0.974 | 0.922 | 0.926 | 0.932 | 0.927 | 0.924 | 0.941 | 0.973 | 0.997 | 0.942 | 0.936 | 0.953 | 0.947 | 0.943 | 0.932 | 0.927 | 0.931 | 0.944
5 | CCCCCCCCCCCC1=C(O)C(=O)C=C(O)C1=O [Embelin] | 1.03 | 1.04 | 1.09 | 0.994 | 0.99 | 0.973 | 0.986 | 1.04 | 1.05 | 0.991 | 0.988 | 0.992 | 1.01 | 0.999 | 0.996 | 1.02 | 1.03 | 1.04 | – | – | – | – | – | – | – | – | –
6 | N#CC(=Cc1ccc(-c2cc(Cl)ccc2Cl)o1)C(=O)Nc1cccc2ncccc12 | 0.949 | 0.938 | 0.947 | 0.993 | 0.99 | 0.992 | 1 | 1.05 | 1.03 | 1 | 0.958 | 0.958 | 0.998 | 0.979 | 0.979 | 0.939 | 0.916 | 0.917 | 1.01 | 0.987 | 0.982 | 0.998 | 0.992 | 1.01 | 0.969 | 0.985 | 0.984
7 | CC(=O)N1c2ccc(-c3ccc(C(=O)O)cc3)cc2[C@H](Nc2ccc(Cl)cc2)C[C@@H]1C | 0.995 | 1.1 | 0.996 | 1.2 | 1.71 | 1.37 | 1.33 | 1.93 | 1.57 | 0.959 | 0.98 | 1.03 | 1.06 | 1.36 | 1.49 | 1.09 | 1.66 | 1.92 | 0.931 | 0.997 | 1.17 | 0.975 | 1.43 | 2.03 (active) | 1.09 | 1.87 | 2.28 (active)
8 | Nc1ccccc1NC(=O)c1cnccn1 | 0.987 | 0.99 | 0.976 | 0.967 | 0.987 | 1.02 | 0.965 | 1.02 | 1.11 | 0.967 | 0.96 | 0.904 | 0.988 | 0.995 | 0.988 | 0.932 | 1 | 1.06 | 0.953 | 0.952 | 0.937 | 0.964 | 0.984 | 0.99 | 0.954 | 0.989 | 1.01
9 | CN1CCN(CCCNc2ncc(Cl)c(-c3cc4c(C(=O)NC5CC5)cccc4s3)n2)CC1 | 0.99 | 0.985 | 0.953 | 0.97 | 0.978 | 0.95 | 0.956 | 0.993 | 1 | 0.943 | 0.931 | 0.891 | 0.958 | 0.947 | 0.949 | 0.953 | 1.03 | 1.01 | – | – | – | – | – | – | – | – | –
10 | C=CC(=O)N1CCC(Oc2cc3c(Nc4ccc(Cl)c(Cl)c4F)ncnc3cc2OC)CC1 [Poziotinib] | 1.02 | 1.01 | 1.02 | 1.03 | 1.02 | 1.02 | 0.999 | 1 | 0.915 | 0.992 | 0.982 | 0.982 | 1.03 | 1.02 | 1.02 | 0.994 | 1 | 1.04 | 0.975 | 0.986 | 0.988 | 1.02 | 1.02 | 1.03 | 1.01 | 1.03 | 1.09
11 | O=C(O)CSc1cc(NS(=O)(=O)c2ccc(Br)cc2)c2ccccc2c1O | 0.973 | 0.966 | 0.955 | 0.961 | 0.961 | 0.969 | 0.984 | 1.03 | 1.03 | 1.05 | 0.997 | 1.01 | 0.985 | 0.972 | 0.997 | 0.98 | 1.03 | 1.08 | – | – | – | – | – | – | – | – | –
12 | CCN(CC)CCNC(=O)c1c(C)[nH]c(/C=C2\C(=O)Nc3ccc(F)cc32)c1C [Sunitinib] | 1.02 | 1.01 | 0.896 | 1 | 0.997 | 0.964 | 1.05 | 1.16 | 1.04 | 0.988 | 1.01 | 1.11 | 1.03 | 1.15 | 1.18 | 1.08 | 1.32 | 1.45 | 1.02 | 1.06 | 1.04 | 1.09 | 1.42 | 1.78 | 1.11 | 1.44 | 1.72
13 | C=CCc1cccc(/C=N/NC(=O)CN2CCN(Cc3ccccc3)CC2)c1O | 0.917 | 0.909 | 0.921 | 0.92 | 0.917 | 0.953 | 0.913 | 0.937 | 1.06 | 1 | 0.934 | 0.93 | 0.918 | 0.918 | 0.918 | 0.916 | 0.914 | 0.892 | – | – | – | – | – | – | – | – | –
